Assay results as given in PubChem BioAssay AID2315 (National Center for Advancing Translational Sciences (NCATS), 2010).
About 27,000 (9.3%) of roughly 290,000 compounds were called active. The list comes from a sample in which actives are over-represented; it also holds similar structures and randomly drawn compounds. Values without a mark were called inactive. No stated cut-off is given here; in the data, active means inhibition mostly above about 28% (no sharp cut-off); inactive means mostly below about 43%.

Assay: A qHTS for Small Molecule Inhibitors of Shiga Toxin; further: 0% is about no effect
Details: Vero cells, Shiga toxin protein synthesis inhibition reporter; at 38.7 µM, stronger effect = higher value

SMILES	inhibition
CCC(CC)C(=O)Nc1c2c(nn1-c1ccc(C)cc1)CS(=O)(=O)C2	-8.79%
O=C(N/N=C/c1ccco1)c1ccc(C(=O)N/N=C/c2ccco2)o1	-3.95%
O=C(CCN1C(=O)c2ccccc2C1=O)NCCCn1ccnc1	-4.06%
CN1CN(C)c2ccc([N+](=O)[O-])c3cccc1c23	4.19%
COc1ccccc1CNS(=O)(=O)c1ccc2c(c1)NC(=O)CS2	17.1%
O=S(=O)(Oc1ccccc1C(=S)N1CCOCC1)c1ccc(Cl)cc1	-36.2%
COc1cc(NC(=O)CN(C)S(=O)(=O)c2ccc3nc(C)sc3c2)cc(OC)c1	15.9%
O=C(NCc1ccco1)/C(=C/c1ccco1)NC(=O)c1ccccc1	-2.21%
CC(NC(=O)Nc1ccc2c(c1)OCO2)c1ccncc1 (centres undefined)	19.2%
Cc1ccc2c(c1)N(S(=O)(=O)c1cc(-c3cc(C)no3)ccc1C)CCO2	18.2%
O=C(CSc1nnc(-c2ccco2)n1CC1CCCO1)c1ccccc1 (centres undefined)	21.9%
Cc1ccc(NC(=O)c2csc3c2CCCC3)cc1	110% (active)
Cc1cc(N/C=C\C(=O)c2ccc(Cl)c(Cl)c2)no1	59.9% (active)
O=C(O)c1cccc2c1C(=O)N(C1CCCC1)C2	-4.27%
O=C(OCC(=O)N1CCN(C(=O)c2ccco2)CC1)c1cccc(O)c1	18.4%
C[C@H]1[C@H]2c3nc4ccccc4n3C[C@H]1ON2C1CCCCC1	-7.22%
Cc1csc(NC(=O)CN2CCCCCC2)n1	-8.35%
O=S(=O)(NCC1CC1)c1ccc(F)c(Cl)c1	1.18%
COc1cccc(C(=O)CC(=O)C(=O)Nc2ccc([N+](=O)[O-])cc2C)c1	4.12%
CC1CCC(NC(=O)CN(C)S(=O)(=O)c2ccc3c(c2)c(=O)n(C)c(=O)n3C)CC1 (centres undefined)	-2.58%
CCc1ccc(NC(=O)Cn2nnc(C(=O)NCc3ccc4c(c3)OCO4)c2N)cc1	0.685%
Fc1ccc(-c2csc(-c3ccc(C4SCCS4)cc3)n2)cc1F	-3.43%
O=C(O)c1c(NC(=O)N2CCCC2)sc2c1CCCC2	36.9%
Cc1ccc2c(C)c(C(=O)N(C)CCC3CCCCO3)oc2c1C (centres undefined)	55.6%

SMILES	inhibition
O=C(CCCC(=O)N1CCN(c2cccc(Cl)c2)CC1)c1ccccc1	25.1% (active)
CC1=C(C(=O)Nc2ccccc2)S(=O)(=O)CCO1	31.9%
Cn1cc(C(=O)c2ccc(Cl)cc2Cl)cc1C(=O)NN	-5.33%
COc1cccc(NC(=O)CN(C)C(=O)Cc2ccc(Cl)cc2Cl)c1	-4.77%
COc1ccc(-n2nc(C(=O)Nc3cc(OC)c(OC)c(OC)c3)c3ccccc3c2=O)c(OC)c1	-1.7%
Cc1ccc(S(=O)(=O)NC2CCCCCC2)cc1C(N)=O	-3.95%
CCOc1ccccc1NC(=S)NC(=O)CCc1ccccc1	-2.78%
CS(=O)(=O)c1ccc(-c2nnn(CC(=O)Nc3ccc4c(c3)OCCO4)n2)cc1	20.6%
CC(=O)Nc1ccc(S(=O)(=O)Nc2cc(C)cn(Cc3ccc(C)cc3)c2=O)cc1	20.8%
CSCC[C@H](NC(=O)OC(C)(C)C)C(=O)N/N=C/c1cc2ccc(C)cc2nc1Cl	-11.9%
O=C(NNC(=O)c1cccnc1)Nc1ccccc1	2.5%
O=C(c1cccs1)N1CCC(c2nc3ccccc3s2)CC1	18.9%
O=C(N/N=C\c1ccc(-c2ccc(Cl)c(Cl)c2)o1)C(=O)N1CCCC1	-9.82%
COc1ccc(OC)c(NC(=O)Cc2cccs2)c1	9.31%
C=CCN1C(=O)C(Cc2cccc(Cl)c2)S/C1=N/N=C/c1ccco1 (centres undefined)	-3.82%
CN(C)S(=O)(=O)c1ccc(N2CCCC2)c(C(=O)Nc2cccc(F)c2)c1	-10.4%
COc1ccc(NS(=O)(=O)c2cc3c(cc2C)N(C(C)=O)CCO3)cc1	0.181%
CCC(=O)Nc1ccc2c(c1)nc(CCN1CCN(c3ccccn3)CC1)n2C	-4.67%
COC(=O)c1ccc(NC(=O)c2ccccc2NS(=O)(=O)c2ccccc2)cc1	5.81%
CCOC(=O)/C(C#N)=C/c1ccc(OCC(=O)Nc2ccccc2)c(OC)c1	70.9% (active)
COc1ccc(NC(=O)C/C(C)=N/NC(=O)c2cnccn2)cc1Cl	45.4% (active)
CCOC(=O)c1sc(NC(=O)c2sc(C)nc2C)nc1C	30.3%
COc1ccc(C(=O)Nc2ccccc2C(=O)N2CCN(c3ccccc3)CC2)cc1	-6.97%
CC1CCN(Cc2nc(-c3ccc(Cl)cc3)no2)CC1	34.4%

SMILES	inhibition
COc1ccc(N(Cc2ccc(N(C)C)cc2)C(=O)c2ccc(S(C)(=O)=O)cc2)cc1	-10.5%
O=C(Nc1cccc(NC(=O)c2ccc(Br)cc2)c1)c1ccccc1	-7.53%
CCC1=Nc2cc(C(=O)NCCCN3CCOCC3)ccc2Sc2ccc(Br)cc21	-9.37%
CS(=O)(=O)N(CC(=O)N1CCN(c2cccc(Cl)c2)CC1)c1ccccc1	-4.1%
O=C(NCCCNc1ccc([N+](=O)[O-])cc1Cl)c1ccccc1F	-2.91%
CCc1ccc(NC(=O)CN2C(=O)CSC2=O)cc1	53.9% (active)
COc1cccc(NC(=O)C(C)Oc2ccccc2)c1 (centres undefined)	-3.55%
O=c1c(-c2ccccc2)coc2c(CN3CCOCC3)c(O)ccc12	7.81%
O=C(CSCc1ccccc1)Nc1ccccc1	50.8% (active)
COc1ccccc1C(=O)N/C(=C/c1ccco1)C(=O)Nc1ccc(C(=O)O)cc1	-2.72%
CCOc1ccccc1OCCCNCc1ccccc1	8.72%
O=C(NC(=S)NC1CCCCC1)c1ccc(Cl)cc1	-12.4%
O=C(Nc1nnc(Cc2ccccc2)s1)c1cnccn1	-3.24%
Cc1ccc(C)c(OCCC(=O)OCC(=O)N2CCN(c3ccccc3)CC2)c1	-5.02%
CCCOc1ccc(CNC(=O)C2CCN(c3nn4c(=O)cc(C)nc4s3)CC2)cc1	-3.64%
CC(=O)Nc1ccc(S(=O)(=O)Oc2ccc(Br)cc2C(=S)N2CCOCC2)cc1	-12.5%
C=CCNC(=S)/N=c1/ccccn1Cc1ccccc1	2.67%
Cc1ccnc2nc(C(=O)Nc3nnc(-c4ccccc4)o3)nn12	71.9% (active)
COc1ccc(CCNc2nc(-c3cccc(NC(C)=O)c3)cs2)cc1OC	0.41%
CCCCSCCCNC(=O)C1CCC(CNS(=O)(=O)c2ccc(NC(C)=O)cc2)CC1 (centres undefined)	-4.92%
CCN(CC(=O)NCC(=O)Nc1cccc(C)c1C)Cc1ccccc1	-9.33%
CC(C)(C)SCCNC(=O)c1cccc([N+](=O)[O-])c1	-40.1% (active)
N#CC1=C(N)Oc2c(c(=O)oc3ccccc23)C1c1ccccc1OC(=O)c1cccs1 (centres undefined)	-8.1%
CN(C)c1nc(=Nc2cccc(Cl)c2)ss1	77% (active)

SMILES	inhibition
O=C(Nc1ccn(Cc2ccccc2)n1)c1cccc(F)c1	63.4% (active)
CC(=O)c1cccc(NC(=O)c2ccncc2)c1	-0.119%
CCN(CC)c1ccc(/C=N/NC(=O)CNC(=O)c2cccs2)cc1	42.1% (active)
COc1ccc(C)cc1S(=O)(=O)N1CCN(S(=O)(=O)c2cc(C(=O)O)ccc2C)CC1	-1.74%
O=C(NCc1cccs1)c1ccc(CS(=O)Cc2ccccc2Cl)o1 (centres undefined)	-8.99%
CC(Cc1cccs1)NC(=O)c1cccc(Cl)c1 (centres undefined)	62% (active)
COc1ccc(C(=O)Cc2cnn(-c3ccccc3)c2)c(O)c1	104% (active)
CCOC(=O)C1=C(c2ccccc2)NC(=O)NC1c1cc(OCC)c(O)c([N+](=O)[O-])c1 (centres undefined)	-6.05%
COc1cccc(NC(=O)CN(C)CC(=O)Nc2ccc3c(c2)CCC3)c1	-9.55%
CCSc1nc(O)c(C(c2cccc(OC)c2)c2c(O)nc(SCC)[nH]c2=O)c(=O)[nH]1	19.1%
COc1ccccc1-c1sc2ccccc2c1-c1ccc(C(C)=O)cc1	24.8% (active)
COc1ccc(NC(=O)C(CC(C)C)NC(=O)C2CCC(C)CC2)cc1 (centres undefined)	35.8%
Cc1ccccc1NC(=O)C1CCCN(C(=O)NCc2ccccc2)C1 (centres undefined)	-9.33%
CC(C)=C1SC(N2CCN(c3ccc(C)c(Cl)c3)CC2)=NC1=O	7.4%
CCc1ccc(OC(C)C(=O)Nc2ccc(S(=O)(=O)Nc3cc(C)on3)cc2)cc1 (centres undefined)	-9.78%
COc1ccc(NC(=S)N2CCCC(CO)C2)c(OC)c1 (centres undefined)	-3.35%
O=C(c1ccco1)N1CCN(c2cccc(Cl)c2)CC1	24.3% (active)
N#CC1(NC(=O)COC(=O)CCN=C2NS(=O)(=O)c3ccccc32)CCCCC1	12.6%
COc1ccccc1OCC(=O)Nc1c2c(nn1-c1ccc(F)cc1)CS(=O)(=O)C2	-5.46%
CCOc1ccc(NCCC(=O)c2ccc3c(c2)OCO3)cc1	21.5%
CC1CN(C(=S)Nc2cccc(F)c2)CC(C)O1 (centres undefined)	-2.89%
O=C(NC(=O)N1CCOCC1)c1ccccc1	6.72%
